# Test: viability loss with induced miR-34 in A549 – imaging, A549 dox-inducible miR-34, nuclei and caspase counts, primary screen (AID 1347080); also: test concentration not given here
# Settings: A549 miR-34 inducible, Hoechst nuclei count, 48 h; measured here: total cells with miR-34 induction; stronger effect = lower value
row,SMILES,cell count
1,O=C(NCc1ccncc1)C12CC3CC(C1)CC(c1ccc(Cl)cc1)(C3)C2,4010
2,O=C1OC2(c3ccc(O)cc3Oc3cc(Oc4ccc(O)cc4)ccc32)c2ccccc21 (configuration not stated),6230
3,CCCCCCCCCCCCCC(=O)O,6710
4,FC(F)(F)c1ccc(/C=C/c2cc(Cl)cc(Cl)c2)cc1,5620
5,O=C(O)CCC/C=C\C[C@@H]1[C@@H](/C=C/[C@@H](O)COc2ccccc2)[C@H](O)C[C@@H]1O,6410
6,O=C1O/C(=C/Br)CC[C@H]1c1cccc2ccccc12,3970
7,CC(C)c1cc2c(c(O)c1O)C13CCCC(C)(C)C1CC2OC3=O (configuration not stated),5390
8,O=c1[nH]cc(CO)c(=O)[nH]1,5770
9,COc1ccc(/C=C/c2cc(Cl)cc(Cl)c2)cc1,5410
10,CCCCCCCCCCCCCCCCC/C=C/C(=O)O,5370
11,CCCCCC/C=C/C=C\CCCCCCCC(=O)O,5840
12,O=C(O)CCC/C=C\C[C@H]1C(=O)C=C[C@@H]1CC[C@@H](O)CCc1ccccc1,6220
13,O=C(CCc1ccc(O)c(O)c1)N[C@@H](CC(=O)OCc1ccccc1)C(=O)OCc1ccccc1,6350
14,O=C(O)CCC/C=C\C[C@H]1[C@@H](O)CC(=O)[C@@H]1/C=C/[C@@H](O)COc1cccc(C(F)(F)F)c1,6530
15,O=C(O)CCC/C=C\C[C@@H]1[C@@H](/C=C/[C@@H](O)Cc2ccccc2)[C@H](O)C[C@@H]1O,6070
16,CCCCC[C@H](O)/C=C/[C@H]1[C@H](O)CC(=O)[C@@H]1C/C=C\CCCC(=O)NC(CO)CO,6080
17,CCCCC[C@](C)(O)/C=C/[C@@H]1[C@@H](C/C=C\CCCC(=O)OC)[C@@H](O)C[C@H]1O,6340
18,CCCCC/C=C/C=C1/C(=O)C[C@H](O)[C@@H]1C/C=C\CCCC(=O)O,6090
19,CC(C)CCCC(C)CCCC(C)CCCC(C)CC(=O)O (configuration not stated),5990
20,CC(C)OC(=O)CCC/C=C\C[C@@H]1[C@@H](/C=C/[C@H](O)C2Cc3ccccc3C2)[C@@H](F)C[C@@H]1O,5350
21,CCCCC/C=C\C/C=C\C/C=C\CCCC/C=C\CCC(=O)O,5780
22,CCCCCCCCCC(=O)N[C@@H](CN1CCOCC1)[C@@H](O)c1ccccc1,5480
23,CCCCCCCCCCCCCCCCOC[C@H](COP(=O)([O-])OCC[N+](C)(C)C)OC(=O)CCC,5110

# Same assay, conditions: A549 miR-34 inducible, Hoechst nuclei count, 48 h; measured here: total cells without miR-34 induction
row,SMILES,cell count
1,CC#CCC(C)[C@H](O)/C=C/[C@@H]1[C@H]2C/C(=C\CCCC(=O)O)C[C@H]2C[C@H]1O (some centres not stated),6220
2,CCCCCCCCCCCCCCCCOC[C@H](COP(=O)([O-])OCC[N+](C)(C)C)OC,7330
3,CC(C)CCOc1ccc(N)cc1,4850
4,O=C(O)CCC/C=C\C[C@@H]1[C@@H](/C=C/[C@H](O)COc2cccc(C(F)(F)F)c2)[C@H](O)C[C@@H]1O,5890
5,CN(C)C(=O)CCSC(SCCC(=O)O)c1cccc(/C=C/c2ccc3ccc(Cl)cc3n2)c1 (configuration not stated),5340
6,COc1ccc2c(c1)c(CC(=O)NCCc1ccccc1)c(C)n2C(=O)c1ccc(Cl)cc1,5920
7,CC/C=C\C/C=C\C/C=C\C/C=C\CCCCCCC(=O)OCC,6480
8,CCNC(=O)CCC/C=C\C[C@@H]1[C@@H](CC[C@@H](O)CCc2ccccc2)[C@H](O)C[C@@H]1O,6420
9,CCCCCCC(Sc1nc(Cl)cc(NCc2ccc(-c3ccccc3)cc2)n1)C(=O)O (configuration not stated),6180
10,CCCCC/C=C\C=C\CCCCCCCCC(=O)O,5480
11,C=C1C[C@H](O)[C@H](C/C=C\CCCC(=O)O)[C@H]1/C=C/[C@@H](O)CCCCC,6010
12,CCCCCC(=O)OC[C@H](CO)OC(=O)CCCCC,5590
13,C=C1O[C@@](CO)(n2cnc3c(N)ncnc32)[C@H](O)[C@@H]1O,5180
14,COc1ccc(/C=C/c2cc(O)cc(O)c2)cc1O,6250
15,CCCCCC(=O)CC[C@H]1C=CC(=O)[C@@H]1C/C=C\CCCC(=O)O,5820
16,CCCCC[C@@](C)(O)/C=C/[C@H]1[C@H](O)CC(=O)[C@@H]1C/C=C\CCCC(=O)O,5570
17,O=C(NCc1ccncc1)C12CC3CC(C1)CC(c1ccc(Cl)cc1)(C3)C2,4380
18,O=C1OC2(c3ccc(O)cc3Oc3cc(Oc4ccc(O)cc4)ccc32)c2ccccc21 (configuration not stated),6520
19,CCCCCCCCCCCCCC(=O)O,6460
20,FC(F)(F)c1ccc(/C=C/c2cc(Cl)cc(Cl)c2)cc1,5570

row,SMILES,cell count
1,O=C(O)CCC/C=C\C[C@@H]1[C@@H](/C=C/[C@@H](O)COc2ccccc2)[C@H](O)C[C@@H]1O,6700
2,O=C1O/C(=C/Br)CC[C@H]1c1cccc2ccccc12,3470
3,CC(C)c1cc2c(c(O)c1O)C13CCCC(C)(C)C1CC2OC3=O (configuration not stated),5730
4,O=c1[nH]cc(CO)c(=O)[nH]1,5720
5,COc1ccc(/C=C/c2cc(Cl)cc(Cl)c2)cc1,5220
6,CCCCCCCCCCCCCCCCC/C=C/C(=O)O,5500
7,CCCCCC/C=C/C=C\CCCCCCCC(=O)O,5920
8,O=C(O)CCC/C=C\C[C@H]1C(=O)C=C[C@@H]1CC[C@@H](O)CCc1ccccc1,6690
9,O=C(CCc1ccc(O)c(O)c1)N[C@@H](CC(=O)OCc1ccccc1)C(=O)OCc1ccccc1,6270
10,O=C(O)CCC/C=C\C[C@H]1[C@@H](O)CC(=O)[C@@H]1/C=C/[C@@H](O)COc1cccc(C(F)(F)F)c1,6490
11,O=C(O)CCC/C=C\C[C@@H]1[C@@H](/C=C/[C@@H](O)Cc2ccccc2)[C@H](O)C[C@@H]1O,6260
12,CCCCC[C@H](O)/C=C/[C@H]1[C@H](O)CC(=O)[C@@H]1C/C=C\CCCC(=O)NC(CO)CO,5870
13,CCCCC[C@](C)(O)/C=C/[C@@H]1[C@@H](C/C=C\CCCC(=O)OC)[C@@H](O)C[C@H]1O,6490
14,CCCCC/C=C/C=C1/C(=O)C[C@H](O)[C@@H]1C/C=C\CCCC(=O)O,5880
15,CC(C)CCCC(C)CCCC(C)CCCC(C)CC(=O)O (configuration not stated),6040
16,CC(C)OC(=O)CCC/C=C\C[C@@H]1[C@@H](/C=C/[C@H](O)C2Cc3ccccc3C2)[C@@H](F)C[C@@H]1O,5450
17,CCCCC/C=C\C/C=C\C/C=C\CCCC/C=C\CCC(=O)O,6170
18,CCCCCCCCCC(=O)N[C@@H](CN1CCOCC1)[C@@H](O)c1ccccc1,5940
19,CCCCCCCCCCCCCCCCOC[C@H](COP(=O)([O-])OCC[N+](C)(C)C)OC(=O)CCC,5890

# Reference: PubChem BioAssay
